Inconclusive results are not listed. Active and inactive are the calls of the source. Unless noted, calls come from the whole dose curve; as a rule, active = well fitted curve in the direction sought with a large enough effect in the repeat runs; inconclusive = weak or mixed curves; inactive = no such curve, though single readings can be large; an effect the other way counts as inactive or inconclusive.
Key:
[1] = qHTS assay for small molecules that induce genotoxicity in human embryonic kidney cells expressing luciferase-tagged ATAD5 (AID 651632); note: nearly all actives have a fitted effect of over 15% in size
How it was run: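 Test compounds were delivered by pin tool onto HEK293T reporter cells (2,000/well) expressing ATAD5 fused to luciferase. After 16 hr at 37C, 5% CO2, Amplite was added for 30 min at room temperature and luminescence was measured.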

[2] = qHTS assay for small molecule agonists of the p53 signaling pathway - cell viability (AID 651633; calls by dose curve;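 note: p53RE-bla HCT reporter cells with a stable beta-lactamase p53 reporter; series mostly up to about 83 µM; nearly all actives have a fitted effect of over 30% in size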)
How it was run: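 p53RE-bla cells were treated with compound for 16 hours at 37 C. Cytotoxicity was then measured as CellTiter-Glo luminescence after 30 min at room temperature.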

[3] = qHTS assay for small molecules that induce genotoxicity in human embryonic kidney cells expressing luciferase-tagged ATAD5 - cell viability (AID 651634; calls by dose curve; note: nearly all actives have a fitted effect of over 25% in size)
How it was run: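 Quantitative high-throughput format. HEK293T cells expressing ATAD5 fused to luciferase were plated at 2,000 cells/well and treated 15.5 hr with compound versus DMSO. Viability was determined by fluorescent live-cell protease substrate, 30 min at 37C.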

[4] = qHTS assay for small molecule disruptors of the mitochondrial membrane potential - cell viability (AID 720634; calls by dose curve;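 note: human HepG2 liver cancer cells; series mostly up to about 83 µM; nearly all actives have a fitted effect of over 20% in size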)
How it was run: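 Same-well counter-screen: following the MMP dye addition, CellTiter-Glo was added to 1 hr compound-treated HepG2 cells and luminescence read after 30 min at room temperature.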

[5] = qHTS assay to test for compound auto fluorescence at 535 nm (green) in HepG2 cells (AID 720675)
[6] = qHTS assay to test for compound auto fluorescence at 460 nm (blue) in HEK293 cells (AID 720678)
How it was run: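 Measured: blue fluorescence (Ex 405/Em 460 nm) of compound-treated HEK293 cells, incubated overnight at 37C with 5% CO2 and scaled to triamterene equivalents.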

[7] = qHTS assay to test for compound auto fluorescence at 590 nm (red) in HEK293 cells (AID 720679)
How it was run: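 Using HEK293 cells at 2,000 per well, the screen added 23 nL of each compound after cell attachment and incubated overnight (37C, 5% CO2). The plate reader then captured red-label fluorescence, Ex/Em 540/590nm.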

[8] = qHTS assay to test for compound auto fluorescence at 460 nm (blue) in HEK293 cell free culture (AID 720681)
How it was run: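 Compounds were added to cell-free DMEM with 10% FBS and fluorescence read directly. The blue channel used 405 nm excitation and 460 nm emission, with triamterene as the reference fluorophore.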

[9] = qHTS assay to test for compound auto fluorescence at 535 nm (green) in HEK293 cell free culture (AID 720682)
How it was run: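 Each library compound, or DMSO control, is added by pintool to medium alone, comprising DMEM and 10% FBS. Emission at 535 nm following 485 nm excitation is quantified against fluorescein.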

[10] = qHTS assay to test for compound auto fluorescence at 590 nm (red) in HEK293 cell free culture (AID 720683)
How it was run: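 Cell-free wells of DMEM with 10% FBS received compound, and intrinsic fluorescence was read at excitation/emission 540/590 nm. Values expressed as equivalence to Rose Bengal sodium.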

[11] = qHTS assay to test for compound auto fluorescence at 590 nm (red) in HepG2 cell free culture (AID 720684)
How it was run: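 Rose Bengal sodium served as the reference for red signal. Test compounds were dispensed into serum-containing MEM (10% FBS) without cells, and plates were read at 540/590 nm.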

[12] = qHTS assay to test for compound auto fluorescence at 460 nm (blue) in HepG2 cell free culture (AID 720685)
How it was run: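 Cell-free plates of MEM plus 10% FBS received 23 nL compound or DMSO vehicle; blue-channel (405/460 nm) intensity scored against triamterene as reference fluorophore.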

[13] = qHTS assay to test for compound auto fluorescence at 535 nm (green) in HepG2 cell free culture (AID 720686)
[14] = qHTS assay to test for compound auto fluorescence at 460 nm (blue) in HepG2 cells (AID 720687)
How it was run: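 HepG2 cells in MEM with 10% FBS, attached overnight at 37 C, were exposed to compound or DMSO for 1 hr at 37 C, 5% CO2. Blue fluorescence was read at 405/460 nm, with triamterene as reference fluorophore.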

[15] = target: Glucocorticoid receptor (Homo sapiens) (UniProt P04150); assay: qHTS assay to identify small molecule agonists of the glucocorticoid receptor (GR) signaling pathway (AID 720691; active = well fitted activation curve with a large enough effect in the signal ratio in the repeat runs, not every such curve was filed as active; the % refers to the signal ratio; note: potency is the fitted concentration of half-maximal effect)
Glucocorticoid receptor (Homo sapiens), sequence (P04150 whole entry, looked up): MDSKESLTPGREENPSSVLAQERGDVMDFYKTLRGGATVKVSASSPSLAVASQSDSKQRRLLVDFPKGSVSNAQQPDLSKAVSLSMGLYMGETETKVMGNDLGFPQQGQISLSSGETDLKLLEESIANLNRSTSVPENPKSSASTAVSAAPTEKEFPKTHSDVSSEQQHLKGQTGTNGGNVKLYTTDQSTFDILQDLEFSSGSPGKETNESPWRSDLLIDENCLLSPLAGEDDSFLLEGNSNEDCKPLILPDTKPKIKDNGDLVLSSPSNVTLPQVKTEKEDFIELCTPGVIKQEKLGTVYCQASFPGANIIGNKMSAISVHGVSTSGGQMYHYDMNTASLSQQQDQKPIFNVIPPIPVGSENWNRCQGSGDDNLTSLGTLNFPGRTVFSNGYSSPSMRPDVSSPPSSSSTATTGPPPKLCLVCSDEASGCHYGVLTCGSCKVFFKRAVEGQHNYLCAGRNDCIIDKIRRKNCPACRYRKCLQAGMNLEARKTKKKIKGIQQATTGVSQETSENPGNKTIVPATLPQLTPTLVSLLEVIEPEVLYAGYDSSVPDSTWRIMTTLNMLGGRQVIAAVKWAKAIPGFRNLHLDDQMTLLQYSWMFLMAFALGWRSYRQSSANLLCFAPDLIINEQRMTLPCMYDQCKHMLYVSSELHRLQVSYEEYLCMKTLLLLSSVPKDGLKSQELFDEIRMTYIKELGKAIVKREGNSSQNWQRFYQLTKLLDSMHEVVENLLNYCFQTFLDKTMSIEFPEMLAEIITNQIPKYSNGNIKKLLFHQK
How it was run: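 A HeLa cervical cancer line expressing GR and a glucocorticoid response element-driven beta-lactamase gene is treated with compounds for 18 h; LiveBLAzer B/G FRET substrate is then applied and fluorescence read.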

[16] = target: Glucocorticoid receptor (Homo sapiens) (UniProt P04150); assay: qHTS assay to identify small molecule antagonists of the glucocorticoid receptor (GR) signaling pathway (AID 720692; active = well fitted inhibition curve with a large enough effect in the signal ratio in the repeat runs, not every such curve was filed as active; the % refers to the signal ratio)
How it was run: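 GRE-bla HeLa line, dex-stimulated (5 nM final). Compound exposure 18 h, 37 C. Beta-lactamase FRET read after 2 h RT substrate.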

[17] = qHTS assay to test for compound auto fluorescence at 590 nm (red) in HepG2 cells (AID 720674)
How it was run: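 Seeding: 2,000 HepG2 cells/well, MEM/10% FBS, overnight 37 C. Dosing: compound vs DMSO. Incubation: 1 hr, 37 C, 5% CO2. Read: fluorescence 540 ex/590 em, Rose Bengal sodium as red reference.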

[18] = qHTS assay to test for compound auto fluorescence at 535 nm (green) in HEK293 cells (AID 720680)
% is set by controls: 0 for no effect and ±100 for the full control effect.

CCC1=C(C)CN(C(=O)NCCc2ccc(S(=O)(=O)NC(=O)NC3CCC(C)CC3)cc2)C1=O (configuration not stated)
inactive: Potency [1] | Potency [2] | Potency [3] | Potency [4] | outcome [5] | Potency [6] | outcome [7] | Potency [8] | outcome [9] | outcome [10] | outcome [11] | outcome [12] | outcome [13] | outcome [14] | Potency [15] | Potency [16]

O=C(Nc1ccccc1)c1cc([N+](=O)[O-])ccc1Cl
inactive: Potency [1] | Potency [2] | Potency [3] | Potency [4] | outcome [17] | outcome [5] | Potency [6] | outcome [7] | outcome [18] | Potency [8] | outcome [9] | outcome [10] | outcome [11] | outcome [12] | outcome [13] | outcome [14]

CC(=O)OCC(=O)[C@@]1(O)CC[C@H]2[C@@H]3CCC4=CC(=O)C=C[C@]4(C)[C@@]3(F)[C@@H](O)C[C@@]21C
active: Potency [15] 12.9 nM
inactive: Potency [1] | Potency [2] | Potency [3] | Potency [4] | fluorescence, % of fluorescein control [5] 0.0333% [at 18.6 µM] | fluorescence, % of triamterene [6] 0.0056% [at 18.6 µM] | fluorescence, % of fluorescent control [7] 0.478% [at 18.6 µM] | fluorescence, % of fluorescent control [8] -0.0825% [at 18.6 µM] | activity change [9] 0.114% [at 18.6 µM] | fluorescence, % of fluorescent control [10] 0.0194% [at 18.6 µM] | fluorescence, % of Rose Bengal [11] -0.0287% [at 18.6 µM] | fluorescence, % of fluorescent control [12] 0.0112% [at 18.6 µM] | fluorescence, % of fluorescein control [13] -0.0779% [at 18.6 µM] | fluorescence, % of fluorescent control [14] -0.158% [at 18.6 µM]

N#C[C@@H]1CC(F)(F)CN1C(=O)CNC1CC2CCC(C1)N2c1ncccn1 (some centres not stated)
inactive: Potency [1] | Potency [2] | Potency [3] | Potency [4] | outcome [17] | outcome [5] | Potency [6] | outcome [7] | outcome [18] | Potency [8] | outcome [11] | outcome [12] | outcome [13] | outcome [14] | Potency [15] | Potency [16]

CC(C)(Cc1c[nH]c2ccccc12)NCC(O)COc1ccccc1C#N (configuration not stated)
inactive: Potency [1] | Potency [2] | Potency [3] | Potency [4] | outcome [17] | outcome [5] | Potency [6] | outcome [7] | outcome [18] | Potency [8] | outcome [10] | outcome [12] | outcome [13] | outcome [14]

— PubChem BioAssay (Tox21)
